# Reference: publication PMC11006913
# Numbering of substitutions follows the chain as printed.
# Legend:
# Experiment in all cases: PBM; 200 nM protein, PBS
# Details in all cases: dsDNA, one strand shown
# HOXA4 [1] = biological target: HOXA4 (Homo sapiens, UniProt Q00056 201-287, W262R)
# HOXA4 [2] = biological target: HOXA4 (Homo sapiens, UniProt Q00056 201-287, R217L)
# HOXA2 = HOXA2 (Homo sapiens, UniProt O43364 129-215, R185K)
# HOXA4 [3] = biological target: HOXA4 (Homo sapiens, UniProt Q00056 201-287)
# Chain of HOXA4 (Homo sapiens, UniProt Q00056 201-287) (Q00056 201-287): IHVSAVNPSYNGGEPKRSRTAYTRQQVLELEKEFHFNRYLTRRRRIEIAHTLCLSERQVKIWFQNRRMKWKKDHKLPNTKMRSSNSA
# HOXA4 [4] = biological target: HOXA4 (Homo sapiens, UniProt Q00056 201-287, W262F)
# Chain of HOXA4 (Homo sapiens, UniProt Q00056 201-287, W262F) (Q00056 201-287 W262F): as the sequence (Q00056 201-287) above, with W62F counted along it
# ALX3 [5] = biological target: ALX3 (Homo sapiens, UniProt O95076 139-225, N203Q)
# Chain of ALX3 (Homo sapiens, UniProt O95076 139-225, N203Q) (O95076 139-225 N203Q): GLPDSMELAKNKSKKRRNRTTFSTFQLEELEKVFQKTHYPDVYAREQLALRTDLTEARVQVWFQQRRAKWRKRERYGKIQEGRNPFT
# NKX2-6 [6] = biological target: T1, NKX2-6 (Homo sapiens, UniProt A6NCS4 118-204)
# T1 sequence: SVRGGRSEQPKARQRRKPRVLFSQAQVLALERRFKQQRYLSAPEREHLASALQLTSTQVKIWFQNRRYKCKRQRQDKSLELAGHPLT
# ALX3 [7] = biological target: ALX3 (Homo sapiens, UniProt O95076 139-225)
# Chain of ALX3 (Homo sapiens, UniProt O95076 139-225) (O95076 139-225): as the sequence (O95076 139-225 N203Q) above, with Q65N counted along it
# ALX3 [8] = biological target: ALX3 (Homo sapiens, UniProt O95076 139-225, L168Q)
# Chain of ALX3 (Homo sapiens, UniProt O95076 139-225, L168Q) (O95076 139-225 L168Q): as the sequence (O95076 139-225 N203Q) above, with L30Q, Q65N counted along it
# NKX2-6 [9] = biological target: T2, NKX2-6 (Homo sapiens, UniProt A6NCS4 118-204, F151L)
# T2 sequence: T1 sequence with F34L
# ALX3 [10] = biological target: ALX3 (Homo sapiens, UniProt O95076 139-225, L168V)
# Chain of ALX3 (Homo sapiens, UniProt O95076 139-225, L168V) (O95076 139-225 L168V): as the sequence (O95076 139-225 N203Q) above, with L30V, Q65N counted along it
# ALX3 [11] = biological target: ALX3 (Homo sapiens, UniProt O95076 139-225, N203S)
# Chain of ALX3 (Homo sapiens, UniProt O95076 139-225, N203S) (O95076 139-225 N203S): as the sequence (O95076 139-225 N203Q) above, with Q65S counted along it
# HOXD13 [12] = biological target: HOXD13 (Homo sapiens, UniProt P35453 263-343, T313R)
# Chain of HOXD13 (Homo sapiens, UniProt P35453 263-343, T313R) (P35453 263-343 T313R): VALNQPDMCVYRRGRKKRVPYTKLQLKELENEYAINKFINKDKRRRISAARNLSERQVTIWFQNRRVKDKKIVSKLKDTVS
# HOXD13 [13] = biological target: HOXD13 (Homo sapiens, UniProt P35453 263-343)
# Chain of HOXD13 (Homo sapiens, UniProt P35453 263-343) (P35453 263-343): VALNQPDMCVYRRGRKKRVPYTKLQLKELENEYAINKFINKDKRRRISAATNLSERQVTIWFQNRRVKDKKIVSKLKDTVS
# HOXD13 [14] = biological target: HOXD13 (Homo sapiens, UniProt P35453 263-343, T313A)
# Chain of HOXD13 (Homo sapiens, UniProt P35453 263-343, T313A) (P35453 263-343 T313A): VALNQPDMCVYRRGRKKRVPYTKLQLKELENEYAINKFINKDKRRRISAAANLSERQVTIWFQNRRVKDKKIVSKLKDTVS
# HOXB6 [15] = biological target: HOXB6 (Homo sapiens, UniProt P17509 132-218, K202E)
# Chain of HOXB6 (Homo sapiens, UniProt P17509 132-218, K202E) (P17509 132-218 K202E): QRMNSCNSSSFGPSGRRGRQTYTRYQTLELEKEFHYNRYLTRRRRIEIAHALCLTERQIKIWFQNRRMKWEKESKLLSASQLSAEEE
# HOXB6 [16] = biological target: HOXB6 (Homo sapiens, UniProt P17509 132-218)
# Chain of HOXB6 (Homo sapiens, UniProt P17509 132-218) (P17509 132-218): as the sequence (P17509 132-218 K202E) above, with E71K counted along it
# VAX1 [17] = biological target: VAX1 (Homo sapiens, UniProt Q5SQQ9 86-172)
# Chain of VAX1 (Homo sapiens, UniProt Q5SQQ9 86-172) (Q5SQQ9 86-172): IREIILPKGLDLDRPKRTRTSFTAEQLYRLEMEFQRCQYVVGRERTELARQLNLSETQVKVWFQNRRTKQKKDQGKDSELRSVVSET
# VAX1 [18] = biological target: VAX1 (Homo sapiens, UniProt Q5SQQ9 86-172, T142I)
# Chain of VAX1 (Homo sapiens, UniProt Q5SQQ9 86-172, T142I) (Q5SQQ9 86-172 T142I): as the sequence (Q5SQQ9 86-172) above, with T57I counted along it
# VAX1 [19] = biological target: VAX1 (Homo sapiens, UniProt Q5SQQ9 86-172, K157R)
# Chain of VAX1 (Homo sapiens, UniProt Q5SQQ9 86-172, K157R) (Q5SQQ9 86-172 K157R): as the sequence (Q5SQQ9 86-172) above, with K72R counted along it
# Chain of HOXA4 (Homo sapiens, UniProt Q00056 201-287, R217L) (Q00056 201-287 R217L): as the sequence (Q00056 201-287) above, with R17L counted along it
# Chain of HOXA4 (Homo sapiens, UniProt Q00056 201-287, W262R) (Q00056 201-287 W262R): as the sequence (Q00056 201-287) above, with W62R counted along it
# Chain of HOXA2 (O43364 129-215 R185K): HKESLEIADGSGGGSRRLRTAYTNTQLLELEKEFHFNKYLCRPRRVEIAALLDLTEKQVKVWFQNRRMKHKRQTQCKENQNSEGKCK
sequence,measurement,setting,value
CATTAATC,binding signal,HOXA4 [1],"10.5 upbm affinity estimate (log intensity, higher = more binding, comparable within an allelic series)"
same,binding signal,HOXA4 [2],"11.9 upbm affinity estimate (log intensity, higher = more binding, comparable within an allelic series)"
same,binding signal,HOXA2,"13.2 upbm affinity estimate (log intensity, higher = more binding, comparable within an allelic series)"
same,binding signal,HOXA4 [3],"13.6 upbm affinity estimate (log intensity, higher = more binding, comparable within an allelic series)"
same,binding signal,HOXA4 [4],"11.3 upbm affinity estimate (log intensity, higher = more binding, comparable within an allelic series)"
AGCTCCCC,binding signal,HOXA4 [1],"9.71 upbm affinity estimate (log intensity, higher = more binding, comparable within an allelic series)"
same,binding signal,HOXA4 [2],"9.69 upbm affinity estimate (log intensity, higher = more binding, comparable within an allelic series)"
same,binding signal,HOXA4 [3],"9.78 upbm affinity estimate (log intensity, higher = more binding, comparable within an allelic series)"
same,binding signal,HOXA4 [4],"9.81 upbm affinity estimate (log intensity, higher = more binding, comparable within an allelic series)"
ACCCCCCG,binding signal,HOXA4 [1],"9.65 upbm affinity estimate (log intensity, higher = more binding, comparable within an allelic series)"
same,binding signal,HOXA4 [2],"9.8 upbm affinity estimate (log intensity, higher = more binding, comparable within an allelic series)"
same,binding signal,ALX3 [5],"7.72 upbm affinity estimate (log intensity, higher = more binding, comparable within an allelic series)"
same,binding signal,NKX2-6 [6],"9.16 upbm affinity estimate (log intensity, higher = more binding, comparable within an allelic series)"
same,binding signal,HOXA4 [3],"9.93 upbm affinity estimate (log intensity, higher = more binding, comparable within an allelic series)"
same,binding signal,ALX3 [7],"7.75 upbm affinity estimate (log intensity, higher = more binding, comparable within an allelic series)"
same,binding signal,ALX3 [8],"7.65 upbm affinity estimate (log intensity, higher = more binding, comparable within an allelic series)"
same,binding signal,NKX2-6 [9],"9.07 upbm affinity estimate (log intensity, higher = more binding, comparable within an allelic series)"
same,binding signal,ALX3 [10],"7.57 upbm affinity estimate (log intensity, higher = more binding, comparable within an allelic series)"
same,binding signal,HOXA4 [4],"9.7 upbm affinity estimate (log intensity, higher = more binding, comparable within an allelic series)"
same,binding signal,ALX3 [11],"7.73 upbm affinity estimate (log intensity, higher = more binding, comparable within an allelic series)"
AGGCTGGG,binding signal,HOXA4 [1],"9.88 upbm affinity estimate (log intensity, higher = more binding, comparable within an allelic series)"
same,binding signal,HOXA4 [2],"9.85 upbm affinity estimate (log intensity, higher = more binding, comparable within an allelic series)"
same,binding signal,HOXD13 [12],"9.56 upbm affinity estimate (log intensity, higher = more binding, comparable within an allelic series)"
same,binding signal,HOXD13 [13],"9.59 upbm affinity estimate (log intensity, higher = more binding, comparable within an allelic series)"
same,binding signal,HOXA4 [3],"9.82 upbm affinity estimate (log intensity, higher = more binding, comparable within an allelic series)"
same,binding signal,HOXD13 [14],"9.67 upbm affinity estimate (log intensity, higher = more binding, comparable within an allelic series)"
same,binding signal,HOXA4 [4],"9.84 upbm affinity estimate (log intensity, higher = more binding, comparable within an allelic series)"
GGGGCACC,binding signal,HOXA4 [1],"9.71 upbm affinity estimate (log intensity, higher = more binding, comparable within an allelic series)"
same,binding signal,HOXB6 [15],"8.98 upbm affinity estimate (log intensity, higher = more binding, comparable within an allelic series)"
same,binding signal,HOXA4 [2],"9.76 upbm affinity estimate (log intensity, higher = more binding, comparable within an allelic series)"
same,binding signal,HOXA4 [3],"9.9 upbm affinity estimate (log intensity, higher = more binding, comparable within an allelic series)"
same,binding signal,HOXA4 [4],"9.88 upbm affinity estimate (log intensity, higher = more binding, comparable within an allelic series)"
same,binding signal,HOXB6 [16],"8.89 upbm affinity estimate (log intensity, higher = more binding, comparable within an allelic series)"
GACCCCCC,binding signal,HOXA4 [1],"9.49 upbm affinity estimate (log intensity, higher = more binding, comparable within an allelic series)"
same,binding signal,HOXA4 [2],"9.56 upbm affinity estimate (log intensity, higher = more binding, comparable within an allelic series)"
same,binding signal,HOXA4 [3],"9.7 upbm affinity estimate (log intensity, higher = more binding, comparable within an allelic series)"
same,binding signal,HOXA4 [4],"9.59 upbm affinity estimate (log intensity, higher = more binding, comparable within an allelic series)"
CTCCCACC,binding signal,HOXA4 [1],"9.83 upbm affinity estimate (log intensity, higher = more binding, comparable within an allelic series)"
same,binding signal,HOXA4 [2],"9.72 upbm affinity estimate (log intensity, higher = more binding, comparable within an allelic series)"
same,binding signal,HOXA4 [3],"9.74 upbm affinity estimate (log intensity, higher = more binding, comparable within an allelic series)"
same,binding signal,HOXA4 [4],"9.88 upbm affinity estimate (log intensity, higher = more binding, comparable within an allelic series)"
ATCATAAG,binding signal,HOXA4 [1],"10.4 upbm affinity estimate (log intensity, higher = more binding, comparable within an allelic series)"
same,binding signal,HOXB6 [15],"9.66 upbm affinity estimate (log intensity, higher = more binding, comparable within an allelic series)"
same,binding signal,HOXA4 [3],"11.8 upbm affinity estimate (log intensity, higher = more binding, comparable within an allelic series)"
same,binding signal,HOXB6 [16],"10.3 upbm affinity estimate (log intensity, higher = more binding, comparable within an allelic series)"
CCTCGTCC,binding signal,HOXA4 [1],"9.94 upbm affinity estimate (log intensity, higher = more binding, comparable within an allelic series)"
same,binding signal,HOXA4 [2],"9.95 upbm affinity estimate (log intensity, higher = more binding, comparable within an allelic series)"
same,binding signal,HOXA4 [3],"9.86 upbm affinity estimate (log intensity, higher = more binding, comparable within an allelic series)"
same,binding signal,HOXA4 [4],"9.98 upbm affinity estimate (log intensity, higher = more binding, comparable within an allelic series)"
CATTAACG,binding signal,HOXA4 [1],"10.6 upbm affinity estimate (log intensity, higher = more binding, comparable within an allelic series)"
same,binding signal,HOXB6 [15],"9.9 upbm affinity estimate (log intensity, higher = more binding, comparable within an allelic series)"
same,binding signal,HOXA4 [2],"11.8 upbm affinity estimate (log intensity, higher = more binding, comparable within an allelic series)"
same,binding signal,HOXA4 [3],"13.6 upbm affinity estimate (log intensity, higher = more binding, comparable within an allelic series)"
same,binding signal,HOXA4 [4],"11.4 upbm affinity estimate (log intensity, higher = more binding, comparable within an allelic series)"
same,binding signal,HOXB6 [16],"11.6 upbm affinity estimate (log intensity, higher = more binding, comparable within an allelic series)"
AGGGGGCA,binding signal,HOXA4 [1],"9.67 upbm affinity estimate (log intensity, higher = more binding, comparable within an allelic series)"
same,binding signal,HOXA4 [2],"9.81 upbm affinity estimate (log intensity, higher = more binding, comparable within an allelic series)"
same,binding signal,HOXA4 [3],"9.88 upbm affinity estimate (log intensity, higher = more binding, comparable within an allelic series)"
same,binding signal,HOXA4 [4],"9.82 upbm affinity estimate (log intensity, higher = more binding, comparable within an allelic series)"
CCCCCCGA,binding signal,HOXA4 [1],"9.72 upbm affinity estimate (log intensity, higher = more binding, comparable within an allelic series)"
same,binding signal,HOXA4 [2],"9.69 upbm affinity estimate (log intensity, higher = more binding, comparable within an allelic series)"
same,binding signal,ALX3 [5],"7.7 upbm affinity estimate (log intensity, higher = more binding, comparable within an allelic series)"
same,binding signal,HOXA4 [3],"9.77 upbm affinity estimate (log intensity, higher = more binding, comparable within an allelic series)"
same,binding signal,ALX3 [7],"7.94 upbm affinity estimate (log intensity, higher = more binding, comparable within an allelic series)"
same,binding signal,ALX3 [8],"7.67 upbm affinity estimate (log intensity, higher = more binding, comparable within an allelic series)"
same,binding signal,ALX3 [10],"7.65 upbm affinity estimate (log intensity, higher = more binding, comparable within an allelic series)"
same,binding signal,HOXA4 [4],"9.57 upbm affinity estimate (log intensity, higher = more binding, comparable within an allelic series)"
same,binding signal,ALX3 [11],"7.71 upbm affinity estimate (log intensity, higher = more binding, comparable within an allelic series)"
GACTCACC,binding signal,HOXA4 [1],"9.89 upbm affinity estimate (log intensity, higher = more binding, comparable within an allelic series)"
same,binding signal,HOXA4 [2],"9.87 upbm affinity estimate (log intensity, higher = more binding, comparable within an allelic series)"
same,binding signal,HOXA4 [3],"9.79 upbm affinity estimate (log intensity, higher = more binding, comparable within an allelic series)"
same,binding signal,VAX1 [17],"6.98 upbm affinity estimate (log intensity, higher = more binding, comparable within an allelic series)"
same,binding signal,VAX1 [18],"7.2 upbm affinity estimate (log intensity, higher = more binding, comparable within an allelic series)"
same,binding signal,HOXA4 [4],"9.8 upbm affinity estimate (log intensity, higher = more binding, comparable within an allelic series)"
same,binding signal,VAX1 [19],"7.1 upbm affinity estimate (log intensity, higher = more binding, comparable within an allelic series)"
CCCCAAGG,binding signal,HOXA4 [1],"9.82 upbm affinity estimate (log intensity, higher = more binding, comparable within an allelic series)"
same,binding signal,HOXA4 [2],"9.69 upbm affinity estimate (log intensity, higher = more binding, comparable within an allelic series)"
same,binding signal,HOXD13 [12],"9.45 upbm affinity estimate (log intensity, higher = more binding, comparable within an allelic series)"
same,binding signal,HOXD13 [13],"9.55 upbm affinity estimate (log intensity, higher = more binding, comparable within an allelic series)"
same,binding signal,HOXA4 [3],"9.65 upbm affinity estimate (log intensity, higher = more binding, comparable within an allelic series)"
same,binding signal,HOXD13 [14],"9.53 upbm affinity estimate (log intensity, higher = more binding, comparable within an allelic series)"
same,binding signal,HOXA4 [4],"9.86 upbm affinity estimate (log intensity, higher = more binding, comparable within an allelic series)"
